About 370 (0.84%) of roughly 44,000 compounds were called active. The rule behind the calls is not given here. Shown is part of a subset that was picked to be rich in actives.

Consider 15 compounds from PubChem BioAssay AID1159537 (DiRusso Lab, Biochemistry Department, University of Nebraska, 2015).

The assay is described as follows: compounds raising algal triacylglycerol storage – qHTS, Chlamydomonas reinhardtii, primary screen (AID 1159537).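 Note: hits raise Nile Red signal meaning more stored TAG.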 The following applies: Chlamydomonas reinhardtii TAG, Nile Red fluorescence, 72 h.
With `CN1CCCN(CC2=CC[C@H]3C[C@@H]2C3(C)C)CC1`, the outcome was “active [screened at 10 µM (by protocol)]”.
As to `CCN(CC)CCNc1ccc([N+](=O)[O-])c2cccnc12`, the outcome is “inactive [screened at 10 µM (by protocol)]”.
On to `CCN(CC)CC#CCOc1ccccc1`, for which the outcome was “active [screened at 10 µM (by protocol)]”.
For the compound `Nc1ccc(-c2ccc(N)c(N)c2)cc1N`, the outcome is “inactive [screened at 10 µM (by protocol)]”.
Under `CN1CCN(Cc2cc(Br)cs2)CC1` stands “inactive [screened at 10 µM (by protocol)]”.
`O=[N+]([O-])c1ccc(CN2CCN(c3cccc(Cl)c3)CC2)cc1`: the call was inactive.
`Cc1ccc(C)c(N2CCN(Cc3ccc([N+](=O)[O-])cc3)CC2)c1`: the result was active.
Take `N#CC(/C=C/c1ccccc1)N1CCOCC1` (stereo not given): the compound was called inactive.
As for `COc1ccccc1N1CCN(Cc2cccc([N+](=O)[O-])c2)CC1`, the compound was classed as inactive.
On to `Cc1cccc(OCC(=O)N2CCN(Cc3ccccc3)CC2)c1C`, for which the outcome was “inactive [screened at 10 µM (by protocol)]”.
On to `O=c1cccc2n1CC1CC2CN(c2nc(N3CCOCC3)nc(N3CCOCC3)n2)C1` (stereo not given), for which the compound was classed as inactive.
As for `O=C(Nc1cccc(OC(=O)N2CCCCC2)c1)N1CCOCC1`, the result was inactive.
Take `CCC1(c2ccccc2)C(=O)NC(=O)N(C)C1=O` (stereo not given): the outcome was inactive.
Under `CCN1CCN(CC2=CC[C@H]3C[C@@H]2C3(C)C)CC1` stands “inactive [screened at 10 µM (by protocol)]”.
`Fc1cccc(Cl)c1CN1CCN(c2ccccc2)CC1`: the compound was called inactive.
